# In PubChem BioAssay:
# A number with no mark means an inactive call. For some assays here: Entries with a potency or affinity are not part of this list. Activity calls are given as the source filed them. Unless noted, the rule behind the calls is not given here.
# What was measured:
# [1] = antimalarial activity against Dd2 strain (AID 2302;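 active = growth inhibition above 50% at the single 2 µM test dose, taken to imply half-maximal potency below 2 µM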;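 note: 0% = DMSO untreated growth and 100% = chloroquine plus artemisinin killed control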); details: P. falciparum Dd2 in RBCs, LDH growth readout, 72 h; at 2 µM; active compounds read high
# [2] = HepG2 cytotoxicity, primary screen, cytotoxicity control for P. falciparum antimalarial project, cell-based, ATP luminescence (AID 2303;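 active = inhibition above 50%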;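 note: 0% = DMSO wells and 100% = digitonin-killed cells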); details: HepG2 viability, 24-48 h, at 10 µM, active compounds read high
# [3] = biological target: L-lactate dehydrogenase (Plasmodium falciparum (isolate CDC / Honduras)) (UniProt Q27743); assay: PfLDH activity inhibition – cell lysate, 3D7 strain, counter-screen for P. falciparum growth inhibition project (AID 2304);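 note: 0% = vehicle and 100% = reference inhibitor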; details: P. falciparum 3D7 crude extract, LDH APAD/NBT absorbance; at 2 µM; active compounds read high
# [4] = inhibition of 3D7 malaria parasite growth – strain 3D7 (AID 2306);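 note: 0% = DMSO wells and 100% = chloroquine plus artemisinin control wells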; details: P. falciparum 3D7 erythrocytic growth, LDH absorbance, 72 h; at 2 µM; active compounds read high
# [5] = biological target: Calcium-dependent protein kinase 1 (Plasmodium falciparum (isolate 3D7)) (UniProt P62344); assay: PfCDPK1 kinase inhibitors, biochemical, TCAMS library (AID 1159585; cut-off not given, nearly all actives have IC50 up to about 0.98 µM;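 note: inhibitors leave more ATP so luminescence rises with inhibition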); details: recombinant PfCDPK1, Kinase-Glo ATP depletion luminescence
# [6] = biological target: Plasmodium falciparum protein kinase 6 (PK6, PF3D7_1337100) (UniProt Q8IDW1); assay: PfPK6 kinase inhibitors, biochemical, TCAMS library (AID 1159586); details: recombinant PfPK6, Kinase-Glo ATP depletion luminescence
# [7] = biological target: Protein kinase 7 (PK7), Plasmodium falciparum 3D7 (PF3D7_0213400) (UniProt Q7YTF7); assay: inhibition of Plasmodium PK7 catalytic activity – biochemical, TCAMS antimalarial set, Kinase-Glo luminescence (AID 1159587); details: recombinant PfPK7, Kinase-Glo ATP depletion luminescence
# [8] = biological target: Calcium-dependent protein kinase 4 (Plasmodium falciparum (isolate 3D7)) (UniProt Q8IBS5); assay: PfCDPK4 kinase inhibitors, biochemical, TCAMS library (AID 1159588; cut-off not given, nearly all actives have IC50 up to about 0.91 µM); details: recombinant PfCDPK4, Kinase-Glo ATP depletion luminescence
# Sequence of Calcium-dependent protein kinase 4 (Plasmodium falciparum (isolate 3D7)) (Q8IBS5 whole entry, looked up): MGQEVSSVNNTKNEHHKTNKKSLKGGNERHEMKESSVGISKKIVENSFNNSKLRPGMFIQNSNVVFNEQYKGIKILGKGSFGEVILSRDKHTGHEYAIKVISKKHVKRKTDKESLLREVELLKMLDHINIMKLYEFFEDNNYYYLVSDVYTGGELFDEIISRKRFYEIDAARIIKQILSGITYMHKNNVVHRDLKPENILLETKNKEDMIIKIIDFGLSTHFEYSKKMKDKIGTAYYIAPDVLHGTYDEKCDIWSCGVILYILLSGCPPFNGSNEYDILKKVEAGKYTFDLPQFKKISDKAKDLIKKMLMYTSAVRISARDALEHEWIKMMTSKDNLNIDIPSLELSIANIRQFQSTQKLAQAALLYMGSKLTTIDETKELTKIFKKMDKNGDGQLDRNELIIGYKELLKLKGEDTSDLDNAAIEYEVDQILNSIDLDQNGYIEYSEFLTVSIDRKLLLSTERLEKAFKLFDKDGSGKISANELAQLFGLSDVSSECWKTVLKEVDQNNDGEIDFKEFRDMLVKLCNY
# Sequence of Plasmodium falciparum protein kinase 6 (PK6, PF3D7_1337100) (Q8IDW1 1-305): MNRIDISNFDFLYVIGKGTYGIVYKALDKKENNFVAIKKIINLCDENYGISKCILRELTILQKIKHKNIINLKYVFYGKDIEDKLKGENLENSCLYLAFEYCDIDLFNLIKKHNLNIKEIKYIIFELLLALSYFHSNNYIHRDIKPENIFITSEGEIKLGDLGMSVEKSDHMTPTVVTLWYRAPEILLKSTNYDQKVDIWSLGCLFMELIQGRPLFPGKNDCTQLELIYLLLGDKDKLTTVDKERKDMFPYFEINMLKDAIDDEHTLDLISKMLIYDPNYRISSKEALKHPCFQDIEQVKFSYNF
# Sequence of Protein kinase 7 (PK7), Plasmodium falciparum 3D7 (PF3D7_0213400) (Q7YTF7 1-343): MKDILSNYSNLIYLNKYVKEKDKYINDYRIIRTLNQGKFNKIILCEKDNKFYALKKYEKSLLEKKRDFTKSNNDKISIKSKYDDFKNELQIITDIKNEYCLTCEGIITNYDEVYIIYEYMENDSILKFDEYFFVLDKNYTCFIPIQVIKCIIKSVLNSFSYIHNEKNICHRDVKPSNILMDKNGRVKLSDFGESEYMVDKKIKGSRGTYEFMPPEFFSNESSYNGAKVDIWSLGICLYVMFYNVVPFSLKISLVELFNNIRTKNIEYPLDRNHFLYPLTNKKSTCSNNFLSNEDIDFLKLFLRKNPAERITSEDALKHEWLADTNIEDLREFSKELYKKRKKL
# Sequence of L-lactate dehydrogenase (Plasmodium falciparum (isolate CDC / Honduras)) (Q27743 whole entry, looked up): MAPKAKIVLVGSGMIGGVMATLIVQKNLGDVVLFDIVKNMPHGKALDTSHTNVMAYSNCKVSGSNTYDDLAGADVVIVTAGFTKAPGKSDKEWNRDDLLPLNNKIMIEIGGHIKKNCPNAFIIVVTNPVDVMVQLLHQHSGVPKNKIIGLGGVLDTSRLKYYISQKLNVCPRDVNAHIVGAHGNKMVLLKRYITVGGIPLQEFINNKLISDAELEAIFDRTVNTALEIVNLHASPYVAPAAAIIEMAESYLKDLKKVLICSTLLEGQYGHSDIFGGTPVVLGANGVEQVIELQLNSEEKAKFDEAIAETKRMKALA
# Sequence of Calcium-dependent protein kinase 1 (Plasmodium falciparum (isolate 3D7)) (P62344 whole entry, looked up): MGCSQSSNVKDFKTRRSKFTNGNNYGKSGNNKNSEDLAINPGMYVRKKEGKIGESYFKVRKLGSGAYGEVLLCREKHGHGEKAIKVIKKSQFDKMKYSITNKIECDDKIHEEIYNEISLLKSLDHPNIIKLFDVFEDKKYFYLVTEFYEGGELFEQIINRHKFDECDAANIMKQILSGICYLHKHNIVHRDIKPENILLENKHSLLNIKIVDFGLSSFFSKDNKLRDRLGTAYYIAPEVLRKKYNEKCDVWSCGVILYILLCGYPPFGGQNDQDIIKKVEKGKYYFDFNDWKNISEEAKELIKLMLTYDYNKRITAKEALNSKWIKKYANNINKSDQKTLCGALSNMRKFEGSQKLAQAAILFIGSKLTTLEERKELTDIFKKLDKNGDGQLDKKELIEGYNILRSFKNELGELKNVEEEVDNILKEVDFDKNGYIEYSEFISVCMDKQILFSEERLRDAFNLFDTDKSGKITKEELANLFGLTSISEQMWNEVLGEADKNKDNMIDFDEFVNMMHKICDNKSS
Structure (SMILES),growth inhibition [1],inhibition [2],inhibition [3] [%],growth inhibition [4],outcome [5],outcome [6],outcome [7],outcome [8]
Cc1cc(C)n(Cc2ccc(C(=O)NCC3CCCCC3)cc2)n1,1%,0%,2,95% (active),inactive,inactive,inactive,inactive
Cc1c(O)cccc1Nc1ccnc2ccc(C(F)(F)F)cc12,51% (active),-15%,-2,96% (active),inactive,inactive,inactive,inactive
COc1cccc2c(NN=Cc3ccccc3[N+](=O)[O-])ccnc12,43%,8%,-3,99% (active),inactive,inactive,inactive,inactive
NC1CCN(Cc2cccc(-c3ccc(-c4nc5ccc(F)cc5[nH]4)cc3)c2)C1 (stereo not given),99% (active),24%,-1,99% (active),inactive,inactive,inactive,inactive
CCN(CCCN1CCCCC1)c1cc(C)nc(Nc2cc(C)ccc2C)n1,42%,34%,2,93% (active),inactive,inactive,inactive,inactive
CO/C(=C\C=C\c1cc2cc(Cl)c(Cl)cc2[nH]1)C(=O)NCCCCN1CCN(c2ccccc2OC)CC1,96% (active),55% (active),-1,100% (active),inactive,inactive,inactive,inactive
CCOc1c(OC)ccc2c1CCN(CCN1CCC(CNC(=O)c3ccc(-c4ccc(C#N)cc4)cc3)CC1)C2,61% (active),45%,7,92% (active),inactive,inactive,inactive,inactive
CS(=O)(=O)c1ccc(CNCc2ccc(-c3cccc(-c4nc5ccc(F)cc5[nH]4)c3)cc2)cc1,74% (active),33%,-5,102% (active),inactive,inactive,inactive,inactive
N#Cc1ccc(-c2ccc(C(=O)NC3CCN(CCN4CCC(c5cn(CCO)c6ccccc56)CC4)CC3)cc2)cc1,79% (active),30%,-2,100% (active),inactive,inactive,inactive,inactive
Cc1cc(C(=O)Nc2ccc(-c3ccccc3)cc2)no1,94% (active),6%,-3,90% (active),inactive,inactive,inactive,inactive
N#Cc1ccc(N(CCOc2ccc(Cl)c(Cl)c2)Cc2ccccc2C(F)(F)F)cc1C(F)(F)F,57% (active),13%,-2,90% (active),inactive,inactive,inactive,inactive
CN(C)c1ccc(Br)c(Br)c1,-4%,17%,-5,86% (active),inactive,inactive,inactive,inactive
COc1ccc2ncc(F)c([C@@H](O)CN3CCC(NCc4cc5c(cn4)OCS5)CC3)c2c1,98% (active),16%,-2,103% (active),inactive,inactive,inactive,inactive
CC1=C(C(=O)Nc2cc3cn[nH]c3cc2F)C(c2cccc(O)c2F)CC(=O)N1 (stereo not given),98% (active),1%,-2,97% (active),inactive,inactive,inactive,inactive
O=C(NCC1CCN(Cc2cccc(C(F)(F)F)c2)C1)c1cc(-c2cccc(Cl)c2)cs1 (stereo not given),14%,15%,-5,93% (active),inactive,inactive,inactive,inactive
Cc1cc(NCC2CCN(CC3CCCCC3)C2)nc(Nc2ccc(Cl)cc2)n1 (stereo not given),74% (active),2%,-3,101% (active),inactive,inactive,inactive,inactive
CCN(CC)c1ccc(C(=O)Cn2ccc(=N)cc2)cc1,64% (active),92% (active),3,84% (active),inactive,inactive,inactive,inactive
O=C(c1ccc(Cl)cc1)C1CCN(CCCOc2ccc3c(c2)CCNCC3)CC1,23%,78% (active),-2,93% (active),inactive,inactive,inactive,inactive
CCN(CCCN1CCCCC1)c1cc(C)nc(Nc2ccc(C)c(Br)c2)n1,98% (active),42%,-8,102% (active),inactive,inactive,inactive,inactive
CCNc1cc(C(=O)N[C@@H](Cc2ccccc2)[C@H](O)CNC23CCC(CC2)C3)cc(N2CCCCS2(=O)=O)c1,99% (active),22%,-2,97% (active),inactive,inactive,inactive,inactive

Structure (SMILES),growth inhibition [1],inhibition [2],inhibition [3] [%],growth inhibition [4],outcome [5],outcome [6],outcome [7],outcome [8]
CCOc1ccccc1CNc1nccc(NCc2ccc(Cl)cc2Cl)n1,58% (active),26%,-3,83% (active),inactive,inactive,inactive,inactive
C#CC[C@@H](NC(N)=O)C(=O)O,0%,1%,-2,97% (active),inactive,inactive,inactive,inactive
COc1ccc(OC)c(NC(=O)c2c(-c3c(F)cccc3Cl)noc2C)c1,25%,-1%,-1,94% (active),inactive,inactive,inactive,inactive
CN1CCN(CCCN(Cc2cccc(-c3ccc(CNCc4ccc5c(c4)OCO5)cc3)c2)C(=O)CCC2CCCC2)CC1,84% (active),91% (active),-6,98% (active),inactive,inactive,inactive,inactive
COc1cccc(CNC[C@@H](O)[C@H](Cc2ccccc2)NC(=O)c2cc3c4c(c2)c(C(C)C)cn4CCS(=O)(=O)N3C)c1,98% (active),21%,-6,98% (active),inactive,inactive,inactive,inactive
COc1cc(CCCON2C(N)=NC(N)=NC2(C)C)cc(OC)c1OC,94% (active),68% (active),-2,98% (active),inactive,inactive,inactive,inactive
COc1cc(C(=O)NC2CCN(Cc3ccccc3)CC2)ccc1-c1cc2cc(Cl)c(Cl)cc2[nH]1,101% (active),33%,5,102% (active),inactive,inactive,inactive,inactive
FC(F)(F)c1cccnc1N1CCC(Nc2nc3ccc(Cl)cc3[nH]2)CC1,39%,32%,-2,93% (active),inactive,inactive,inactive,inactive
Cc1[nH]c(C)c(-c2ccc(Br)cc2)c(=O)c1Br,95% (active),9%,6,98% (active),inactive,inactive,inactive,inactive
CN1CCN(c2ccnc3ccc(NC(=O)Cc4ccc(-c5ccncc5)c5ccccc45)cc23)CC1,101% (active),32%,3,103% (active),inactive,inactive,inactive,inactive
Clc1cc(Cl)c2cc(CN[C@H]3CCC[C@@H]3CNc3nc4ccccc4[nH]3)[nH]c2c1,58% (active),85% (active),-1,99% (active),inactive,inactive,inactive,inactive
CNCCNCc1cccc(-c2ccc(-c3nc4ccccc4[nH]3)s2)c1,9%,8%,0,99% (active),inactive,inactive,inactive,inactive
Cc1cc(N[C@@H](CC(C)C)C(=O)NCc2cccs2)nc(NCCc2ccccc2)n1,8%,1%,-2,94% (active),inactive,inactive,inactive,inactive
COc1ccc(Br)cc1/C=C/C(=O)Nc1cccc(C2CCCN(C)C2)c1 (stereo not given),30%,12%,1,99% (active),inactive,inactive,inactive,inactive
COc1ccc(-c2nnc(Sc3ccc(C#N)c([N+](=O)[O-])c3)n2CCC(C)C)cc1,53% (active),15%,5,89% (active),inactive,inactive,inactive,inactive
COCCNCc1nc(-c2ccc3c(Nc4ccc(Cl)cc4F)ccnc3c2)cs1,100% (active),-4%,-1,101% (active),inactive,inactive,inactive,inactive
OC(CNc1ccnc(Nc2cccc(CCN3CCOCC3)c2)n1)c1ccccc1 (stereo not given),14%,34%,-1,102% (active),inactive,inactive,inactive,inactive
CCN(CC)CCCC(C)Nc1c(-c2ccc(OC)cc2)cnc2ccccc12 (stereo not given),38%,3%,-6,93% (active),inactive,inactive,inactive,inactive
CCOc1ccc(OCCCON2C(N)=NC(N)=NC2(C)C)cc1,94% (active),63% (active),-9,97% (active),inactive,inactive,inactive,inactive
CCOc1cc(C(=O)Nc2ccc(-c3nc4ccccc4[nH]3)cc2)cc(OCC)c1OCC,94% (active),42%,-2,100% (active),inactive,inactive,inactive,inactive
